Measurements from PubChem BioAssay AID651898 (Broad Institute, 2012).
The list shows a part of the results. Activity calls are given as the source filed them. The rule behind the calls is not given here.

Assay: HepG2 hepatoma cell viability loss – plate reader, cherry-pick, two tests, cytotoxicity control, dose response (AID 651898)
Details: max activity: at 12 µM, test 1 unless noted; series mostly up to 26 µM; activity change, negative = cytotoxicity: at the top concentration
In the case of `CCC(CO)Oc1cc(NC(=O)c2cccc(F)c2)c2ncn(C(C)C)c2c1` (stereo not drawn), the max activity was 10.6% [measured here: replicate test 2 max activity, at 0.195 µM, test 2] and the “activity change, negative = cytotoxicity” value was -8.3% (inactive).
With `CC(=O)CSc1nnc(CSc2ncccn2)n1C1CCCCC1` the max activity was 18.7% [at 1.6 µM, test 1] (inactive).
In the case of `Cc1c2cnn(CC(=O)NCc3ccccn3)c(=O)c2c(C)n1Cc1ccc(Cl)cc1`, the max activity was 24.2% [at 26 µM, test 1] (inactive).
For `O=C(c1ccncc1)N1CC[C@@H]2[C@H]1c1cc(Br)ccc1N[C@@H]2CO`, the “activity change, negative = cytotoxicity” value was 2.06% (inactive) and the max activity was -16.4% [measured here: replicate test 2 max activity, at 0.8 µM, test 2].
In the case of `CC1(C)CC(=O)C=C(c2ccc3ncccc3c2)C1`, the max activity was -17% (inactive).
With `O=c1[nH]c(N2CCN(Cc3ccc4c(c3)OCO4)CC2)nc2c1CCCC2` the max activity was -9.65% [at 0.38 µM, test 1] (inactive).
In the case of `CCCOc1ccc2c3c(c(=O)oc2c1OCCC)CCC3`, the max activity was 27.7% [at 26 µM, test 1] (inactive).
In the case of `Cc1c(OC(C)C(=O)NCC2CCC(C(=O)O)CC2)ccc2c1oc(=O)c1ccccc12` (stereo not drawn), the max activity was 38.2% (inactive).
For `CC(=O)O[C@]1(C(C)=O)CC[C@H]2[C@@H]3C=C(C)C4=CC(=O)CC[C@]4(C)[C@H]3CC[C@@]21C`, the max activity was 5.11% [at 1.6 µM, test 1] (inactive).
With `CN1c2ccc(-c3ccccc3)cc2[C@H]2[C@H](CCN2C(=O)Cc2ccccn2)[C@H]1CO` the “activity change, negative = cytotoxicity” value was 20.8% [at 23.5 µM] (inactive) and the max activity was 20.8% [measured here: replicate test 2 max activity, at 23.5 µM, test 2].
